{"source": "PubChem BioAssay (Tox21)", "note": "Results filed as inconclusive are left out. Where a call stands in place of a potency, no number is given. The source made the active and inactive calls. Calls come from the whole dose curve; as a rule, active = well fitted activation curve with a large enough effect in the signal ratio in the repeat runs (not every such curve was filed as active); inconclusive = weak or mixed curves, or effect the other way; inactive = no such curve, though single readings can be large or run the other way; the % refers to the signal ratio.", "data": [{"target": "Glucocorticoid receptor (Homo sapiens) (UniProt P04150)", "sequence (P04150 whole entry, looked up)": "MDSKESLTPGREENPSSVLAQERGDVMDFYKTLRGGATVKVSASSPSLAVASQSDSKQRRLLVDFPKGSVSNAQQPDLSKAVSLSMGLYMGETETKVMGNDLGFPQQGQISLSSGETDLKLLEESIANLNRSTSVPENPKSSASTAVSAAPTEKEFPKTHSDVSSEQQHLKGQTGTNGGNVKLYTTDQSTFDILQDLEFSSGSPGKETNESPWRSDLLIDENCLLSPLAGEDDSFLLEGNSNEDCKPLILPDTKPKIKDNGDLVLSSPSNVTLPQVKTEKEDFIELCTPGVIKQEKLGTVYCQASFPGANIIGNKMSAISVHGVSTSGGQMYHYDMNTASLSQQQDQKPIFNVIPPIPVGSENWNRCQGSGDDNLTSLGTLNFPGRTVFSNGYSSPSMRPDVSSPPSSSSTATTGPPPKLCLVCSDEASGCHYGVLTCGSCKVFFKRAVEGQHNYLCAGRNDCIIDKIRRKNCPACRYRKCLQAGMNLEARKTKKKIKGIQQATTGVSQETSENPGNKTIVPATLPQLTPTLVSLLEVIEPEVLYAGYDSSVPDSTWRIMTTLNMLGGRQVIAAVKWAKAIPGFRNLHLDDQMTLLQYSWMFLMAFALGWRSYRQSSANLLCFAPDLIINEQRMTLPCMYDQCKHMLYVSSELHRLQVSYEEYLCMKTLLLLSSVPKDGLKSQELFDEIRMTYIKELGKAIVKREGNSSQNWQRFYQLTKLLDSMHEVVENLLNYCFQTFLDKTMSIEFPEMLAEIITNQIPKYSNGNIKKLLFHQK", "experiment": "qHTS assay to identify small molecule agonists of the glucocorticoid receptor (GR) signaling pathway (AID 720691)", "conditions": "GR-bla HeLa, beta-lactamase reporter ratio, 18 h; series mostly up to 62.4 µM", "text": "U.S. Tox21 Program National Center for Advancing Translational Sciences [NCATS] NIH Chemical Genomics Center [NCGC] U.S. Environmental Protection Agency [EPA] National Institutes of Environmental Health Sciences [NIEHS] National Toxicology Program [NTP] U.S. Food and Drug Administration [FDA] Tox21 Assay Overview: The Glucocorticoid receptor (GR) is one of the members of the nuclear receptor family of ligand-dependent transcription factors. GR plays a critical role in carbohydrate, protein and lipid metabolisms and programmed cell death. CellSensor GR-bla HeLa cell line (Invitrogen) contains a beta-lactamase reporter gene under the control of the glucocorticoid response element stably integrated into HeLa cells, a cervical cancer cell line that expresses glucocorticoid receptor. The activation of the reporter gene under culture conditions can be detected by fluorescence intensity. This cell line has been used to screen the Tox21 10K compound library and to identify the compounds that activate the GR signaling.\nTox21 Assay Protocol Summary: The GR-bla HeLa cells were dispensed at 1500 cells/6 ul/well in 1536-well black wall/clear bottom plates using a Multidrop Combi (ThermoFisher Scientific, Waltham, MA) dispenser. After the assay plates were incubated at a 37 C/5% CO2 incubator for 4 hours, 23 nL of compounds dissolved in DMSO, positive controls or DMSO only was transferred to the assay plate by a pintool station (Kalypsys, San Diego, CA). The plates were incubated at 37 C for 18 hours. After 1 uL of LiveBLAzerTM B/G FRET substrate was added using a Flying Reagent Dispenser (Aurora Discovery, San Diego, CA), the plates were incubated at room temperature for 2 hours, and fluorescence intensity was measured by an Envision plate reader (PerkinElmer, Shelton, CT).", "values": [{"smiles": "CNC(C)=O", "Potency": "inactive"}, {"smiles": "CCCCCCCCCCCCCCBr", "Potency": "inactive"}, {"smiles": "c1coc(Cn2cccc2)c1", "Potency": "inactive"}, {"smiles": "CC(C)C[P+](C)(CC(C)C)CC(C)C", "Potency": "inactive"}, {"smiles": "NS(=O)(=O)c1cc2c(cc1C(F)(F)F)NCNS2(=O)=O", "Potency": "inactive"}, {"smiles": "CNCCc1ccccn1", "Potency": "inactive"}, {"smiles": "CCOC(=O)[C@H](CCc1ccccc1)N[C@H]1CS[C@H](c2cccs2)CN(CC(=O)O)C1=O", "Potency": "inactive"}, {"smiles": "CC(C)c1cc(C(C)C)cc(C(C)C)c1", "Potency": "inactive"}, {"smiles": "Nc1nc(Cl)cc(Cl)n1", "Potency": "inactive"}, {"smiles": "CC(C)(C)c1ccc(N)cc1", "Potency": "inactive"}, {"smiles": "CC(=O)OC1CCC(C(C)(C)C)CC1", "note": "(stereo not given)", "Potency": "inactive"}, {"smiles": "CC(O)C(CO)C(C)O", "note": "(stereo not given)", "Potency": "inactive"}, {"smiles": "COCCCOc1cc(C[C@@H](C[C@H](N)[C@@H](O)C[C@H](C(=O)NCC(C)(C)C(N)=O)C(C)C)C(C)C)ccc1OC", "Potency": "inactive"}, {"smiles": "CC(C)(C)NCC(O)COc1cccc2c1CCC(=O)N2", "note": "(stereo not given)", "Potency": "inactive"}, {"smiles": "O=S(=O)(O)c1ccc(Cl)cc1", "Potency": "inactive"}, {"smiles": "O=C1c2ccccc2C(=O)N1CO", "Potency": "inactive"}, {"smiles": "Cc1ccc(NC(N)=O)cc1", "Potency": "inactive"}, {"smiles": "O=C(O)P(=O)(O)O", "Potency": "inactive"}, {"smiles": "N=C(N)N", "Potency": "inactive"}, {"smiles": "CC/C=C/CCCCCCCCCCOC(C)=O", "Potency": "inactive"}, {"smiles": "O=C(OOC(=O)c1ccccc1)c1ccccc1", "Potency": "inactive"}, {"smiles": "C=CCN(CC=C)CC=C", "Potency": "inactive"}, {"smiles": "CC[N+](C)(CC)CC", "Potency": "inactive"}, {"smiles": "COc1cnc(NS(=O)(=O)c2ccc(N)cc2)nc1", "Potency": "inactive"}, {"smiles": "O=C(O)CCCCCCCCCC(=O)O", "Potency": "inactive"}, {"smiles": "CCc1ccc(CC)cc1", "Potency": "inactive"}, {"smiles": "COc1ccc(Cl)cc1C", "Potency": "inactive"}, {"smiles": "CCCCCCCCCCCCCCCC/C=C/C1CC(=O)OC1=O", "note": "(stereo not given)", "Potency": "inactive"}, {"smiles": "Nc1ccc(C(=O)NCC(=O)O)cc1", "Potency": "inactive"}, {"smiles": "CCCC(C)C(O)CC", "note": "(stereo not given)", "Potency": "inactive"}, {"smiles": "CN1C(CCl)Nc2cc(Cl)c(S(N)(=O)=O)cc2S1(=O)=O", "note": "(stereo not given)", "Potency": "inactive"}, {"smiles": "CCC(C)SSC(C)CC", "note": "(stereo not given)", "Potency": "inactive"}, {"smiles": "CCCCCCCCCCCCCCCC(=O)OC", "Potency": "inactive"}, {"smiles": "BrCCOc1ccccc1", "Potency": "inactive"}, {"smiles": "CCCCCCCCCCCBr", "Potency": "inactive"}, {"smiles": "Cc1cc(C)c(N)c(Cl)c1", "Potency": "inactive"}, {"smiles": "CCO/C=C1\\N=C(c2ccccc2)OC1=O", "Potency": "inactive"}, {"smiles": "Nc1cc(S(=O)(=O)O)ccc1O", "Potency": "inactive"}, {"smiles": "CC(C)(C)OC=O", "Potency": "inactive"}, {"smiles": "CC(=O)SCC(CC(=O)c1ccc(C)cc1)C(=O)O", "note": "(stereo not given)", "Potency": "inactive"}]}]}
